According to PubChem BioAssay (EPA / NIEHS):
Activity calls are given as the source filed them. How the source made its calls: active means hit-call score of the fitted dose curve at least 0.9, where 1 is the maximum; inactive means score below 0.9.

Assay: UKN4_HCS_LUHMES_neurite_outgrowth: University of Konstanz (UKN) Leist Lab Neurite Outgrowth Assay in human LUHMES cells (UKN4) (AID 2284206)
Conditions: actives raise or lower the signal
Protocol: UKN4_HCS_LUHMES is a cell-based, multiplexed-readout assay screening for neurite outgrowth and cell viability that uses LUHMES, a human central nervous system cell line, with measurements taken at […] after chemical dosing in a microplate: 96-well plate. UKN4, also referred to as NeuriTox, is an assay that uses LUHMES neuronal precursors as a model of dopaminergic neuronal differentiation. Following a 2-day differentiation period, cells are exposed to chemicals for 24 hr and neurite area is evaluated as a marker of neurite outgrowth using high-content imaging of cells stained with calcein AM. Cell viability is assessed using stain Hoechst H-33342.UKN4_HCS_LUHMES_neurite_outgrowth is an assay component measured from the UKN4_HCS_LHUMES assay. It is designed to make measurements of neurite outgrowth, a form of morphology reporter, as detected with Fluorescence intensity signals by HCS Fluorescent Imaging.The assay endpoint UKN4_HCS_LUHMES_neurite_outgrowth was analyzed with bidirectional fitting relative to DMSO as the negative control and baseline of activity. Using a type of morphology reporter, gain or loss-of-signal activity can be used to understand developmental effects. To generalize the intended target to other relatable targets, this assay endpoint is annotated to the neurodevelopment intended target family, where the subfamily is neurite outgrowth.
Proliferating LUHMES cells are seeded in proliferation medium for 24 hours. Day 0: Medium is changed from proliferation medium to differentiation medium. Day 2: Cell number reaches about 30-40 Mio per T175 flask. Cells are trypsinized and replated onto 96-well plates (30000 cells/well in 90 ul) in differentiation medium without cAMP and GDNF. At about 30 min - 2 hours after seeding, when cells have attached, the compounds are added (10 ul of each dilution; total volume 100 ul). Day 3: 23.5 h after toxicant treatment, cells are live-stained with H-33342 and calcein-AM and incubated for 30 min. After 24 h of treatment (including staining), the cells are imaged using a high-content microscope (Cellomics).
With `CP(=O)(O)CCC(N)C(=O)O` (centres undefined) the outcome was “inactive”.
For `CN1CC[C@]23c4c5ccc(O)c4O[C@H]2[C@@H](O)C=C[C@H]3[C@H]1C5`, the outcome was “inactive”.
For `CC(=O)Oc1ccc2c3c1O[C@H]1[C@@H](OC(C)=O)C=C[C@H]4[C@@H](C2)N(C)CC[C@@]341`, the outcome was “inactive”.
With `[CH3][Hg][Cl]` the AC50 was 0.164 µM (active).
For `C[n+]1ccc(-c2cc[n+](C)cc2)cc1`, the AC50 was 189 µM (active).
For `O=C1N[C@@H]2C(=C[C@H](O)[C@@H](O)[C@H]2O)c2cc3c(c(O)c21)OCO3`, the AC50 was 0.0456 µM (active).
For `CC(C)CC(C)c1sccc1NC(=O)c1cn(C)nc1C(F)(F)F` (centres undefined), the AC50 was 73.1 µM (active).
With `[Cd+2].[Cl-].[Cl-]` the AC50 was 6.25 µM (active).
With `[O-][Cl+3]([O-])([O-])O` the outcome was “inactive”.
For `C/C(=C/C=C/[C@@H](C)C(=O)O)[C@H]1CN[C@H](C(=O)O)[C@H]1CC(=O)O`, the outcome was “inactive”.
In the case of `CC1(C)[C@H](C(=O)O[C@H](C#N)c2cccc(Oc3ccccc3)c2)[C@@H]1C=C(Br)Br`, the outcome is reported as “inactive”.
With `Brc1ccc(Oc2cc(Br)c(Br)cc2Br)c(Br)c1` the AC50 was 13.4 µM (active).
For `C[n+]1ccc(-c2ccccc2)cc1`, the AC50 was 2.69 µM (active).
In the case of `O=[As](O)(O)O`, the AC50 is reported as 74.5 µM (active).
With `Brc1ccc(Oc2ccc(Br)cc2Br)c(Br)c1` the AC50 was 21.8 µM (active).
With `[CH3][Sn]([CH3])([CH3])[Cl]` the AC50 was 2.5 µM (active).
For `CN1CC=C(c2ccccc2)CC1`, the outcome was “inactive”.
With `CC(=O)[O-].CC(=O)[O-].O.O.O.[Pb+2]` the outcome was “inactive”.
For `CC1(C)C(C=C(Cl)Cl)[C@H]1C(=O)O[C@H](C#N)c1cccc(Oc2ccccc2)c1` (some centres undefined), the outcome was “inactive”.
With `COC(=O)[C@H]1[C@@H](OC(=O)c2ccccc2)C[C@@H]2CC[C@H]1N2C` the outcome was “inactive”.
With `CNC(C)Cc1ccc2c(c1)OCO2` (centres undefined) the outcome was “inactive”.
With `CN[C@@H](C)Cc1ccccc1` the outcome was “inactive”.
With `CNC1(c2ccccc2Cl)CCCCC1=O` (centres undefined) the AC50 was 34.1 µM (active).
In the case of `Clc1cc(Cl)c(-c2cc(Cl)c(Cl)c(Cl)c2Cl)cc1Cl`, the AC50 is reported as 14.2 µM (active).
